Data: PubChem BioAssay (NCATS)
Results filed as inconclusive are left out. Active and inactive are the calls of the source. Unless noted, the call rests on the fitted dose curve; in most records, active means well fitted curve in the direction sought with a large enough effect; inconclusive means small, poorly fitted or top-dose-only effect, or another doubt; inactive means no such curve, though single readings can be large; an effect the other way counts as inactive or inconclusive.

Legend:
[1] = P-glycoprotein substrates identified in KB-3-1 adenocarcinoma cell line, qHTS therapeutic library screen (AID 1346986); further: nearly all actives have a fitted effect of over 60% in size;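 further: potency means the concentration at half of the fitted maximal effect; potency is for cytotoxicity meaning loss of cell viability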
Procedure, shortened: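 KB-3-1 parental and colchicine-selected P-gp-overexpressing KB-8-5-11 cells (colchicine omitted during assay), 500 cells/well, dosed in dose-response for 72 h at 37 °C; CellTiter-Glo luminescence. Cytotoxic: curve class -1.1 to -2.4, max response >50%, AC50 < 10 uM.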

[2] = P-glycoprotein substrates identified in KB-8-5-11 adenocarcinoma cell line, qHTS therapeutic library screen (AID 1346987); further: nearly all actives have a fitted effect of over 65% in size; further: potency means the concentration at half of the fitted maximal effect
Procedure, shortened: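 Steps: plate 500 KB-8-5-11 cells/well in DMEM + 10% FCS (colchicine removed); pin compounds in dose-response; incubate 72 h, 37 degree C, 5% CO2; add CellTiter-Glo, 5 min; read luminescence.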

[3] = Primary qHTS for inhibitors of nuclear receptor binding SET domain protein 2 (NSD2) in an isogenic RCH-ACV NSD2 p.E1099K mutant (9B) (AID 1645876); further: nearly all actives have a fitted effect of over 70% in size; further: potency means the concentration at half of the fitted maximal effect
[4] = Primary qHTS for inhibitors of nuclear receptor binding SET domain protein 2 (NSD2) in an RCH-ACV wild type WT cells (2C) (AID 1645877); further: nearly all actives have a fitted effect of over 70% in size; further: potency means the concentration at half of the fitted maximal effect
[5] = NCATS anti-infectives library activity on HEK293 viability as a counter-qHTS vs the C. elegans viability qHTS (AID 1745854);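 further: HEK293 cells exposed to compounds for 24 hr before the viability read; on the % scale 0 is the no-effect control and ±100 the full control effect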
Procedure, shortened: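 Compounds were acoustically plated (several concentrations, 1:5, final up to 41.7 uM), then 1500 HEK293 cells added per well and incubated 24 hr at 37C, 5% CO2. CellTiter-Glo was added and luminescence read after 10 min.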

[6] = target: Glutathione peroxidase 1 (Homo sapiens) (UniProt P07203); assay: Primary qHTS Assay for Inhibitors of Recombinant Selenoprotein Glutathione Peroxidase 1 (GPX1) (AID 1845191); further: nearly all actives have a fitted effect of over 65% in size; further: potency means the concentration at half of the fitted maximal effect; on activity, negative = inhibition: on the % scale 0 is the no-effect control and ±100 the full control effect
Procedure, shortened: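 GR-coupled assay: compounds preincubated 30 min at room temperature with GPX1, then reaction started with CHP; final 10 nM GPX1, 1 mM GSH, 0.5 mM CHP, 0.5 mM NADPH, 100 nM GR, 0.01% BSA, pH 7.5 Tris buffer. NADPH fluorescence (340/450 nm) read at 0 and 15 min.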

[7] = target: Catechol O-methyltransferase (Homo sapiens) (UniProt P21964); assay: Confirmatory Screen for Target Class Profiling of Small Molecule Inhibitors of Methyltransferases (AID 1745852; calls by dose curve; further: potency means the concentration at half of the fitted maximal effect; on activity change, negative = inhibition: on the % scale 0 is the no-effect control and ±100 the full control effect); conditions: MTase-Glo luminescence, SAH detection, recombinant enzyme; measured here: COMT max response; stronger effect = lower value
[8] = target: Guanidinoacetate N-methyltransferase (Homo sapiens) (UniProt Q14353); assay: as above; conditions: activity change, negative = inhibition: at 57.3 µM (top of the series) unless noted
[9] = target: Nicotinamide N-methyltransferase (Homo sapiens) (UniProt P40261); assay: as above; conditions: MTase-Glo luminescence, SAH detection, recombinant enzyme; measured here: NNMT max response; stronger effect = lower value
[10] = target: Phenylethanolamine N-methyltransferase (Homo sapiens) (UniProt P11086); assay: as above; conditions: MTase-Glo luminescence, SAH detection, recombinant enzyme; measured here: PNMT max response; stronger effect = lower value
[11] = qHTS drug screen for cell cycle checkpoint inhibitors in PARPi-resistant BRCA-mutant ovarian cancer cell lines. (AID 1963452; calls by dose curve); conditions: PEO1/OlaR viability, CellTiter-Glo luminescence, 96 h, stronger effect = lower value
Procedure, shortened: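 PEO1, PEO4 and PEO1/OlaR ovarian cancer cells, 600 per well, exposed 96 h at 37C to a dilution series. Viability read by CellTiter-Glo luminescence, normalized to DMSO and empty wells; activity summarized as Z-AUC.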

Chain of Glutathione peroxidase 1 (Homo sapiens) (P07203 whole entry, looked up): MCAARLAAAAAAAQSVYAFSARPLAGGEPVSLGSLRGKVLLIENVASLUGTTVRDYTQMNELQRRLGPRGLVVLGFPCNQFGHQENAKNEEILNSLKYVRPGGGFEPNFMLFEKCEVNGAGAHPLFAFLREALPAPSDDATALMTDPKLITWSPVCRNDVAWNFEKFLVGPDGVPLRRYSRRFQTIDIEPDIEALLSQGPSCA
Chain of Catechol O-methyltransferase (Homo sapiens) (P21964 whole entry, looked up): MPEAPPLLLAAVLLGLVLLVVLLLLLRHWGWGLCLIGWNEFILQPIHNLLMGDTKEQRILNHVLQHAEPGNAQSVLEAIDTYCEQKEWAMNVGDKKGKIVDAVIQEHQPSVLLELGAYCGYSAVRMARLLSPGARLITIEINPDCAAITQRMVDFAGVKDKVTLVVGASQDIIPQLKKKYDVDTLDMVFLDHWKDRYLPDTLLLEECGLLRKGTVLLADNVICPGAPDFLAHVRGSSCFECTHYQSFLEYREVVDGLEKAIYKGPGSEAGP
Chain of Nicotinamide N-methyltransferase (Homo sapiens) (P40261 whole entry, looked up): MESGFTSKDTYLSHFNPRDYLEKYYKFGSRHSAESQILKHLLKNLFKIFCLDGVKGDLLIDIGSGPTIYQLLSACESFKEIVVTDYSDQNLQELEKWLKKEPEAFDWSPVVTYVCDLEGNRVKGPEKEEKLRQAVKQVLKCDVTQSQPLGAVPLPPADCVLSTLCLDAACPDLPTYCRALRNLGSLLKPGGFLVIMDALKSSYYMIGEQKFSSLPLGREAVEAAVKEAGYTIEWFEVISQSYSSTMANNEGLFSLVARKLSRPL
Chain of Phenylethanolamine N-methyltransferase (Homo sapiens) (P11086 whole entry, looked up): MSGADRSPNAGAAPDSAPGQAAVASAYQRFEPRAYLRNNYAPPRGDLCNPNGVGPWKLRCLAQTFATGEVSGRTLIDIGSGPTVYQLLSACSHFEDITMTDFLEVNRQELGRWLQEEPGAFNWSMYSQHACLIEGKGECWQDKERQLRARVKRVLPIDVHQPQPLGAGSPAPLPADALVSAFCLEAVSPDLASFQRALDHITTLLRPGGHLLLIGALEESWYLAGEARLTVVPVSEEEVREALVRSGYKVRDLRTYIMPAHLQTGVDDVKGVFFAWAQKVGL

In the case of OC[C@H]1O[C@@H](O[C@@H]2OC=C[C@H]3[C@H](O)[C@@H]4O[C@]4(CO)[C@@H]23)[C@H](O)[C@@H](O)[C@@H]1O, the Potency [1] is reported as “inactive”, the Potency [2] is reported as “inactive” and the Potency [3] is reported as “inactive”. For the same compound, the Potency [4] was “inactive” and the outcome [5] was “inactive”.

In the case of Cc1cn([C@H]2C[C@H](O)[C@@H](CO)O2)c(=O)nc1N, the Potency [1] is reported as “inactive”, the Potency [2] is reported as “inactive” and the Potency [3] is reported as “inactive”. The Potency [4] was “inactive” and the Potency [6] was “inactive”.

In the case of CN(C)CCNC(=O)c1cccn2c(=O)c3cc4ccccc4cc3nc12, the Potency [1] is reported as 1190 nM (active), the Potency [2] is reported as 1190 nM (active) and the Potency [3] is reported as 668 nM (active). The Potency [4] was 668 nM (active), the activity [7] was 3% and the activity change, negative = inhibition [8] was 0.968% [at 12.7 µM]. The activity [9] was 3.48%, the activity [10] was 3.82% and the activity, negative = inhibition [6] was 2.53% [at 9.52 µM] (inactive).

With COC(=O)c1ccc(=O)c2nc3/c(=C/O)c(O)cc(=O)c3[nH]c12 the Potency [1] was “inactive”, the Potency [2] was “inactive” and the Potency [3] was 5170 nM (active). For the same compound, the Potency [4] was 13000 nM (active), the activity [7] was -24.9% and the activity change, negative = inhibition [8] was -20.5%. For the same compound, the activity [9] was -20%, the activity [10] was -28.7% and the Potency [6] was “inactive”.

For CC(C)C(=O)OC[C@@]1(N=[N+]=[N-])O[C@@H](n2ccc(N)nc2=O)[C@H](OC(=O)C(C)C)[C@@H]1OC(=O)C(C)C, the Potency [1] was “inactive”, the Potency [2] was “inactive” and the Potency [3] was “inactive”. For the same compound, the Potency [4] was “inactive” and the outcome [5] was “inactive”.

In the case of COc1ccc2cc1Oc1ccc(cc1)CC1c3cc(c(OC)cc3CCN1C)Oc1c(OC)c(OC)c(OC)c3c1C(C2)N(C)CC3 (stereo unspecified), the Potency [1] is reported as “inactive”, the Potency [2] is reported as “inactive” and the Potency [3] is reported as “inactive”. For the same compound, the Potency [4] was “inactive” and the Potency [6] was “inactive”.

In the case of CC1=CC(=O)C(C(C)C)=CC1=O, the Potency [1] is reported as “inactive”, the Potency [2] is reported as “inactive” and the Potency [3] is reported as 14600 nM (active). The Potency [4] was 6510 nM (active) and the Potency [6] was “inactive”.

For Cc1ccc([N+](=O)[O-])cc1S(=O)(=O)N(C)/N=C\c1cnc2ccc(Br)cn12, the Potency [1] was 164 nM (active), the Potency [2] was 231 nM (active) and the Potency [3] was 58 nM (active). For the same compound, the Potency [4] was 51.7 nM (active).

In the case of CSc1nc(N)cc(Oc2ccc(-c3nc(Nc4cccc(C(F)(F)F)c4)n[nH]3)cc2)n1, the Potency [1] is reported as 4610 nM (active), the Potency [2] is reported as 5800 nM (active) and the Potency [3] is reported as 1640 nM (active). For the same compound, the Potency [4] was 1300 nM (active) and the Potency [6] was “inactive”.

For C[C@@H](Oc1cc(-n2cnc3ccc(OC4CCN(C)CC4)cc32)sc1C(N)=O)c1ccccc1Cl, the Potency [1] was 18.4 nM (active), the Potency [2] was 461 nM (active) and the Potency [3] was 41.1 nM (active). For the same compound, the Potency [4] was 58 nM (active), the activity [7] was -96.8% and the Potency [8] was 8570 nM (active). The activity [9] was -85.5%, the activity [10] was -96.2% and the Potency [6] was “inactive”.

With CCn1c(=O)c2cc(C(N)=O)c(N)nc2n(C2CC2)c1=O the Potency [1] was “inactive”, the Potency [2] was “inactive” and the Potency [3] was “inactive”. The Potency [4] was “inactive”.

With Oc1cccc(-c2nc(N3CCOCC3)c3sccc3n2)c1 the Potency [1] was 5170 nM (active), the Potency [2] was 4610 nM (active) and the Potency [3] was 1300 nM (active). The Potency [4] was 1160 nM (active) and the Potency [6] was “inactive”.

With CC(C)n1nc(-c2ccc(NC(=O)Nc3cccc(C(F)(F)F)c3)cc2)c2c(N)ncnc21 the Potency [1] was 1030 nM (active), the Potency [2] was 4110 nM (active) and the Potency [3] was 366 nM (active). For the same compound, the Potency [4] was 259 nM (active), the activity [7] was -1.63% and the activity change, negative = inhibition [8] was 0%. For the same compound, the activity [9] was -74.3%, the activity [10] was -1.08% and the Potency [6] was “inactive”.

For O=C1NC(=O)/C(=C\c2ccc3nccc(-c4ccncc4)c3c2)S1, the Potency [1] was 1160 nM (active), the Potency [2] was 1460 nM (active) and the Potency [3] was 326 nM (active). For the same compound, the Potency [4] was 366 nM (active).

For S=c1ssc2c1CCC2, the Potency [1] was “inactive”, the Potency [2] was “inactive” and the Potency [3] was “inactive”. The Potency [4] was “inactive”, the activity [7] was -2.41% and the activity change, negative = inhibition [8] was 0%. For the same compound, the activity [9] was -69.9%, the activity [10] was -71% and the Potency [6] was 14300 nM (active).

In the case of Cc1cc(-c2ccc(/C=C3\SC(=Nc4ccc(Cl)c(C(=O)O)c4)NC3=O)o2)c([N+](=O)[O-])cc1C, the Potency [1] is reported as “inactive”, the Potency [2] is reported as “inactive” and the Potency [3] is reported as “inactive”. For the same compound, the Potency [4] was “inactive” and the Potency [6] was 20200 nM (active).

For Cc1cc(Nc2cc(C)c(C#N)c(NC(C)CCCC(C)(C)O)n2)n[nH]1 (stereo unspecified), the Potency [1] was 1460 nM (active), the Potency [2] was 1300 nM (active) and the Potency [3] was 1030 nM (active). For the same compound, the Potency [4] was 1160 nM (active) and the Potency [6] was “inactive”.

For O=C(Nc1cccc(Nc2cc(Nc3cccc(C(F)(F)F)c3)ncn2)c1)C1CC1, the Potency [1] was 920 nM (active), the Potency [2] was 920 nM (active) and the Potency [3] was 731 nM (active). For the same compound, the Potency [4] was 920 nM (active), the activity [7] was -58% and the Potency [8] was 21500 nM (active). For the same compound, the activity [9] was -68.1%, the activity [10] was -61.4% and the Potency [6] was “inactive”.

With O=S(=O)(/N=C/c1c(O)ccc2ccccc12)c1cccs1 the Potency [1] was “inactive”, the Potency [2] was “inactive” and the Potency [3] was “inactive”. The Potency [4] was “inactive” and the Potency [6] was “inactive”.

With C=CC(=O)Nc1cccc(Nc2nc(Nc3ccccc3)ncc2C)c1 the Potency [1] was 18400 nM (active), the Potency [2] was 13000 nM (active) and the Potency [3] was 8200 nM (active). The Potency [4] was 8200 nM (active) and the Potency [6] was “inactive”.

In the case of O=C1NC(=O)C(c2c[nH]c3ccccc23)=C1c1c[nH]c2ccccc12, the Potency [1] is reported as “inactive”, the Potency [2] is reported as “inactive” and the Potency [3] is reported as 18600 nM (active). For the same compound, the Potency [4] was 20900 nM (active), the activity [7] was -38.2% and the Potency [8] was 30600 nM (active). The activity [9] was -39.6%, the activity [10] was -46.7% and the Potency [6] was “inactive”. For the same compound, the Z-AUC [11] was 1.34 (inactive), the Z-AUC ([11]; measured here: PEO1 parental Z-AUC) was 0.607 and the Z-AUC ([11]; measured here: PEO4 Z-AUC) was 0.134.

For CSc1cc2c(s1)c1cnn(Cc3ccccc3F)c(=O)c1n2C, the Potency [1] was “inactive”, the Potency [2] was “inactive” and the Potency [3] was “inactive”. The Potency [4] was “inactive”.

For COc1ccc2nc3ccc(OC)cc3c(SCCCN)c2c1, the Potency [1] was “inactive”, the Potency [2] was “inactive” and the Potency [3] was “inactive”. The Potency [4] was “inactive”.

In the case of N#Cc1c2nc3ccccc3nc2n2ccc(NC(=O)c3cccs3)cc12, the Potency [1] is reported as 23100 nM (active), the Potency [2] is reported as 20600 nM (active) and the Potency [3] is reported as 1160 nM (active). The Potency [4] was 1160 nM (active) and the Potency [6] was “inactive”.
